PubChem BioAssay (NCATS)
For some assays here: Potency and affinity values are given separately. Calls of active or inactive are those of the source.

How the values were obtained:
[1] = Ebola virus entry assay, green fluorescence channel
[2] = Ebola virus entry assay, blue channel fluorescence
[3] = Ebola virus entry assay, green fluorescence channel; remark: listed apart in the source
[4] = Ebola virus entry assay, ratio channel readout
[5] = Ebola virus entry assay, blue channel fluorescence; remark: listed apart in the source
[6] = Ebola virus entry assay, ratio channel
[7] = Ebola virus entry assay, blue channel fluorescence; remark: listed apart in the source
[8] = Ebola virus entry assay, reporter ratio channel
[9] = Ebola virus entry assay, blue channel (ratio component)
[10] = qHTS profiling of the MIPE4 collection as inhibitors of Plasmodium falciparum (3D7) proliferation (AID 743344);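 further: scaled between DMSO vehicle wells and 0.29 µM artemisinin as full inhibition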; conditions: P. falciparum 3D7 in erythrocytes, SYBR Green DNA fluorescence, 72 h; at 28.5 µM (top of the series) unless noted
Procedure, shortened: (§1)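 Erythrocytes infected with P. falciparum (0.3% parasitemia, 2.5% hematocrit) incubated with compounds 72 h at 37 C, 5% CO2. Lysis with saponin/Triton buffer containing SYBR Green I, overnight at room temperature in the dark; DNA fluorescence (485/535 nm) normalised to 0.29 uM artemisinin and DMSO.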

[11] = qHTS profiling of the MIPE4 collection as inhibitors of Plasmodium falciparum (DD2) proliferation (AID 743345); conditions: P. falciparum Dd2 in erythrocytes, SYBR Green DNA, 72 h; at 28.5 µM (top of the series) unless noted
Procedure, shortened: as §1

[12] = qHTS profiling of the MIPE4 collection as inhibitors of Plasmodium falciparum (DD2) proliferation (Rep 2) (AID 743346); conditions: P. falciparum Dd2 in erythrocytes, SYBR Green DNA, 72 h; at 28.5 µM (top of the series) unless noted
Procedure, shortened: as §1

[13] = qHTS profiling of the MIPE4 collection as inhibitors of Plasmodium falciparum (HB3) proliferation (AID 743347);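 further: plate controls were DMSO vehicle wells for no effect and artemisinin wells for full effect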; conditions: P. falciparum HB3 in erythrocytes, SYBR Green DNA, 72 h; at 28.5 µM (top of the series) unless noted
Procedure, shortened: as §1

[14] = Ebola virus entry reporter assay, green channel fluorescence
[15] = Ebola virus entry assay, green channel fluorescence
[16] = AC50: Channel type: primary unless noted, outcome: Channel type: primary unless noted
Wherever efficacy is given: 0% is about no effect.

O=C1CCc2cc(OCCCCc3nnnn3C3CCCCC3)ccc2N1
inactive: efficacy [1] 80.2% | outcome [2] | outcome [3] | outcome [4] | outcome [5] | outcome [6] | outcome [7] | outcome [8, 16] | outcome [9]

COc1ccc(C(CN(C)C)C2(O)CCCCC2)cc1 (stereo not given)
inactive: efficacy [1] 55.6% | outcome [2] | outcome [3] | outcome [4] | outcome [6] | outcome [7] | outcome [14]
21.1%: parasite growth, % of DMSO control [10]
active: AC50 [5] 35.5 µM | AC50 [8, 16] 39.8 µM
60.2%: growth, % of control [13]
58.9%: parasite growth remaining, % of DMSO control (lower = more inhibition) [11]
42.9%: parasite growth, % of control (lower = inhibition) [12]

COc1cc2nc(N(C)CCCNC(=O)C3CCCO3)nc(N)c2cc1OC (stereo not given)
active: AC50 [5] 39.8 µM | AC50 [8, 16] 35.5 µM
inactive: efficacy [1] 46.7% | outcome [2] | outcome [3] | outcome [4] | outcome [6] | outcome [7] | outcome [14]

Oc1ccc(C2CNCCc3c2cc(O)c(O)c3Cl)cc1 (stereo not given)
inactive: efficacy [1] 16.5% | outcome [2] | outcome [3] | outcome [4] | outcome [5] | outcome [6] | outcome [15] | outcome [8, 16] | outcome [14]

CCCSc1ccc2nc(NC(=O)OC)[nH]c2c1
active: AC50 [5] 3.16 µM | AC50 [6] 3.98 µM
inactive: efficacy [1] 60.2% | outcome [2] | outcome [3] | outcome [4] | outcome [8, 16] inactive [Channel type: confirmation]

Cc1ccc(-n2[nH]c(C)c(N=Nc3cccc(-c4cccc(C(=O)O)c4)c3O)c2=O)cc1C
inactive: efficacy [1] 128% | outcome [2] | outcome [3] | outcome [4] | outcome [5] | outcome [6] | outcome [7] | outcome [8, 16] | outcome [9] | outcome [14]

CCOC(=O)Nc1ccc2c(c1)N(C(=O)CCN1CCOCC1)c1ccccc1S2
active: AC50 [8, 16] 39.8 µM
inactive: efficacy [1] 62.7% | outcome [2] | outcome [3] | outcome [4] | outcome [5] | outcome [6] | outcome [7] | outcome [9]

COC1=CC(=O)C[C@@H](C)[C@]12Oc1c(Cl)c(OC)cc(OC)c1C2=O
inactive: efficacy [1] 30% | outcome [2] | outcome [3] | outcome [4] | outcome [5] | outcome [6] | outcome [7] | outcome ([8]; Channel type: confirmation) | outcome ([8]; Channel type: primary) | outcome [14]

N=C(N)c1ccc(OCCCCCOc2ccc(C(=N)N)cc2)cc1
inactive: efficacy [1] 22.7% | outcome [2] | outcome [3] | outcome [4] | outcome [5] | outcome [6] | outcome [7] | outcome [8, 16] | outcome [9]

CC(=O)O[C@@]12CO[C@@H]1C[C@H](O)[C@@]1(C)C(=O)[C@H](O)C3=C(C)[C@@H](OC(=O)[C@H](O)[C@@H](NC(=O)OC(C)(C)C)c4ccccc4)C[C@@](O)([C@@H](OC(=O)c4ccccc4)[C@H]21)C3(C)C
active: AC50 [6] 20 µM | AC50 [8, 16] 20 µM
inactive: efficacy [1] 57.5% | outcome [2] | outcome [3] | outcome [4] | outcome [5] | outcome [7] | outcome [9] | outcome [14]

C[C@H]1c2cccc(O)c2C(O)=C2C(=O)[C@]3(O)C(O)=C(C(N)=O)C(=O)[C@@H](N(C)C)[C@@H]3[C@@H](O)[C@@H]21
active: AC50 [5] 25.1 µM | AC50 [6] 20 µM | AC50 [8, 16] 20 µM
inactive: efficacy [1] 76.6% | outcome [2] | outcome [3] | outcome [4] | outcome [7]

CCOC(=O)C1(c2ccccc2)CCN(CCC(C#N)(c2ccccc2)c2ccccc2)CC1
inactive: efficacy [1] -34.7% | outcome [2] | outcome [3] | outcome [4] | outcome [15] | outcome [14]
active: AC50 [5] 14.1 µM | AC50 [6] 10 µM | AC50 [8, 16] 10 µM

CCc1c2c(nc3ccc(OC(=O)N4CCC(N5CCCCC5)CC4)cc13)-c1cc3c(c(=O)n1C2)COC(=O)[C@]3(O)CC
active: AC50 [5] 20 µM | AC50 [6] 28.2 µM | AC50 [8, 16] 28.2 µM
inactive: efficacy [1] 45.7% | outcome [2] | outcome [3] | outcome [4] | outcome [7]

OCCOCCN1CCN(C(c2ccccc2)c2ccc(Cl)cc2)CC1 (stereo not given)
active: AC50 [5] 25.1 µM | AC50 [6] 31.6 µM | AC50 [8, 16] 31.6 µM
inactive: efficacy [1] 86% | outcome [2] | outcome [3] | outcome [4] | outcome [7] | outcome [14]

CC[C@@]1(O)C(=O)OCc2c1cc1n(c2=O)Cc2cc3c(CN(C)C)c(O)ccc3nc2-1
inactive: outcome [2] | outcome [4] | outcome [5] | outcome [7] | outcome [9]
active: AC50 [1] 31.6 µM | AC50 [3] 7.94 µM | AC50 [6] 7.94 µM | AC50 [8, 16] 7.94 µM

COC(=O)CCc1ccc(OCC(O)CNC(C)C)cc1 (stereo not given)
active: AC50 [5] 22.4 µM | AC50 [8, 16] 31.6 µM
inactive: efficacy [1] 35.4% | outcome [2] | outcome [3] | outcome [4] | outcome [6] | outcome [7] | outcome [9]

NC[C@H](O)c1ccc(O)c(O)c1
inactive: efficacy [1] 112% | outcome [2] | outcome [3] | outcome [4] | outcome [7]
active: AC50 [5] 12.6 µM | AC50 [6] 7.94 µM | AC50 [8, 16] 7.94 µM
